# Screening data from PubChem.
# IL1B secr inh – inflammasome signaling inhibition, IL-1 beta readout; THP-1 LPS/ATP IL-1B secretion, AlphaLISA, 16 h; hits give low values; activity change, % at 57.5 µM; 4.7% of 360,000 active; AID 743279; in the data active means activity change below about -50%; inconclusive means mostly about -30% to -49%
#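 THP-1 cells pretreated 1 hr with compounds (up to 57.5 uM final), then stimulated with LPS (250 ng/mL final) plus ATP (1.25 mM final); secreted IL-1B measured by AlphaLISA after 16 hr, decreased signal indicating inhibition.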
# TDP1 cell noCPT – qHTS for Inhibitors of human tyrosyl-DNA phosphodiesterase 1 (TDP1): qHTS in cells in absence of CPT. 15% of 420,000 active. DT40 Tdp1-/- hTDP1 cells, no CPT, ATP luminescence, 48 h. Potency, µM (top dose mostly 46.2 µM), most hits filed as inhibitors; further: nearly all actives have a fitted effect of over 55% in size
#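 Stably hTDP1-transfected Tdp1-null chicken DT40 cells were treated with library compounds minus camptothecin and grown for at least 48 hr at 37 °C, after which cellular ATP was quantified by luminescence.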
# RORg inh – blocks mouse ROR gamma transcriptional activity; 5.4% of 310,000 active; AID 2551; Drosophila S2 Gal4-RORgamma UAS-luciferase reporter, 20 h; Potency, µM (series often up to 53.6 µM), hits mostly inhibitors; P51450; further: nearly all actives have a fitted effect of over 60% in size
# Target sequence (P51450 whole entry, looked up, the tested form may be a part): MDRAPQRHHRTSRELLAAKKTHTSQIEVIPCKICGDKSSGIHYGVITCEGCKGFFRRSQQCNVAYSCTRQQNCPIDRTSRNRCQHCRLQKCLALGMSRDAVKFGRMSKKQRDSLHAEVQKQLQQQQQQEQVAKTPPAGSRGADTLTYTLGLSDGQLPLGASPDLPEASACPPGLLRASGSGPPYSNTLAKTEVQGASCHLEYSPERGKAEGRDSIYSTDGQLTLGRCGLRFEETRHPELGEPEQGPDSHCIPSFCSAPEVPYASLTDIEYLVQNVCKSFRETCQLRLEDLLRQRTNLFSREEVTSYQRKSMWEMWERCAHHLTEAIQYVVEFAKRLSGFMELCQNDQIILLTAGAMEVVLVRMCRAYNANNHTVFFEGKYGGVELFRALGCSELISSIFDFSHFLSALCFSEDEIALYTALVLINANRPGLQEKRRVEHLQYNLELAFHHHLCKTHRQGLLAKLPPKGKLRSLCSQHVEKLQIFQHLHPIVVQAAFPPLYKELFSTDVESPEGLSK
#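 Luciferase reporter read in Schneider cells carrying Gal4-RORγ (mouse) and UAS-Photinus luciferase; cells given compound 1 h before 700 uM copper sulfate induction, then incubated 20 h at ambient temperature.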
# DT40 TDP1 CPT – DT40-hTDP1 cell growth loss with CPT; chicken DT40 Tdp1-/-;hTDP1 cells + 20 nM CPT, ATP luminescence, 48 h; Potency, µM (series often up to 46.2 µM), hits mostly inhibitors; 12% of 420,000 active; further: nearly all actives have a fitted effect of over 55% in size
#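 Chicken DT40 Tdp1-/- cells complemented with human TDP1, 400 cells/well, exposed to compounds plus 20 nM camptothecin for at least 48 h at 37 C; viability read as ATP content by CellTiter-Glo luminescence.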
# Gal4-VP16 FLuc – inhibits Gal4-VP16 luciferase reporter, ROR gamma counter-screen | Potency, µM (titrated, usually from 53.6 µM), hits mostly inhibitors | Drosophila S2 Gal4-VP16 UAS-luciferase, luminescence, 20 h | 3.5% of 310,000 active;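 further: Gal4-VP16 expression switched on by copper sulfate through the metallothionein promoter; nearly all actives have a fitted effect of over 50% in size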
# ELG1 DNA repair – ELG1-dependent DNA repair inhibition. 2.3% of 330,000 active. HEK293T ELG1-luciferase reporter, luminescence, 16 h; DNA damage induced by 5-fluorouridine. Potency, µM (doses to about 46.1 µM), usual class: inhibitors. AID 504467; further: nearly all actives have a fitted effect of over 55% in size
#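 Overnight (16 hr) co-exposure of 2,000 cells/well to 5-fluorouridine and compound at 37 °C preceded detection. Luciferase was quantified via ONE-Glo luminescence; loss of signal denotes inhibition.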
# Hits are given with their value; . = inactive; ? = inconclusive; / = not tested or not shown; [ ] = another dose, or the depositor's remark. Most compounds without a hit are left out; they make up all but 21% or so of the library. Unless noted, the call rests on the fitted dose curve; in most records, active means well fitted curve in the direction sought with a large enough effect; inconclusive means small, poorly fitted or top-dose-only effect, or another doubt; inactive means no such curve, though single readings can be large; an effect the other way counts as inactive or inconclusive.
SMILES,IL1B secr inh,TDP1 cell noCPT,RORg inh,DT40 TDP1 CPT,Gal4-VP16 FLuc,ELG1 DNA repair
CN(C)C(=O)CCc1ccc2c3c([nH]c2c1)[C@]1(C)[C@@H](C(=O)N2CCOCC2)C[C@H](CC(=O)NCc2cccc(C(F)(F)F)c2)C(=O)N1CC3,.,?,/,16.4µM,/,.
CCOc1ccc(CN(C(=O)c2cc(=O)c3cc(Cl)ccc3o2)C2CCS(=O)(=O)C2)cc1 (stereo not drawn),/,?,/,.,/,/
COC(=O)c1sc(NC(=O)c2ccc3c(c2)OCO3)c(C#N)c1C,.,.,/,.,/,/
CCOC(=O)c1c(C)oc2nc(C)nc(NCCc3ccc(Cl)cc3)c12,/,13µM,/,?,/,/
COc1ccc(C2c3ccc4ccccc4c3Oc3ncn(Cc4ccco4)c(=N)c32)cc1OC (stereo not drawn),?,16µM,.,23µM,?,.
O=S(=O)(CC(CN1CCCCC1)N1CCCCC1)c1ccc2ccccc2c1 (stereo not drawn),-96.7,2.59µM,12.6µM,5.17µM,?,?
O=C(NC12CC3CC(CC(C3)C1)C2)N1CCC(O)(c2ccc3c(c2)OCO3)CC1,.,15µM,.,7.3µM,.,.
CCOC(=O)c1sc(NC(=O)COc2ccccc2Cl)c(C(=O)OCC)c1C,/,?,/,.,/,/
CC(=O)N1CCc2cc(Br)cc(S(=O)(=O)NCCc3ccc(Cl)cc3)c21,/,.,/,.,/,/
Clc1ccc(-c2nc3c4ccccc4ccn3c2Cc2ccsc2)cc1,.,10.3µM,/,10.3µM,/,/
COC(=O)c1ccc(N(CC(=O)NC2CCCCC2)C(=O)CNC(=O)c2ccco2)cc1,.,.,.,.,.,.
COc1ccc(/C=C/C2=CC(C)(C)NC(=S)N2)cc1,.,?,1.26µM,.,2.51µM,?
COc1ccc(C(CC(=O)c2ccc(C)cc2)C(C#N)C#N)cc1OC (stereo not drawn),-100,5.2µM,?,4.1µM,?,?
CC(NC(=S)Nc1ccccc1Cl)C(c1ccccc1)N1CCOCC1 (stereo not drawn),.,?,4µM,?,?,.
COc1ccc(-c2ccc(N3C(c4ccsc4)=Cc4ccc(F)cc4C3c3c[nH]c4ccccc34)cc2)cc1 (stereo not drawn),.,18.4µM,/,?,/,/
COc1cc(N=Nc2cccc(S(N)(=O)=O)c2)c2ccccc2c1N,?,18µM,11µM,?,.,?
Cc1ccc(Cl)cc1Nc1nc(-c2sc(NC(=O)c3ccco3)nc2C)cs1,.,?,.,?,.,8.2µM
COc1ccc(C(=O)C2CCCN(Cc3cc(Cl)ccc3O)C2)c(OC)c1 (stereo not drawn),-65,?,?,?,.,?
COc1cccc(/C=C2\SC(=O)NC2=O)c1OCc1ccc(C(=O)O)cc1,.,.,.,.,.[10 µM],.
COc1cccc2sc(N(CCN(C)C)C(=O)/C=C/c3cccs3)nc12,.,20.6µM,?,?,?,?
COc1ccc(C)cc1NC(=O)COC(=O)c1ccc(OCc2ccc(Cl)cc2Cl)c(OC)c1,.,16µM,.,18µM,.,.
CCN(CC)c1ccc(C(=O)NNC(=O)C2CCN(c3ncnc4sc(C)c(C)c34)CC2)cc1,.,?,/,?,/,/
NC(=S)NN=C1C2CC3CC(C2)CC1C3,.,?,2µM,?,?,.
COc1ccccc1NC(=S)NC(=O)C(C)(C)C,.,.,.,.,.,?
Cc1ccccc1CN1C(=O)CSCC1(C)C(=O)Nc1ccc2c(c1)OCCO2 (stereo not drawn),.,?,/,?,/,/
SMILES,IL1B secr inh,TDP1 cell noCPT,RORg inh,DT40 TDP1 CPT,Gal4-VP16 FLuc,ELG1 DNA repair
O=c1c2[nH]c3ccccc3c2nc(SCc2cccc(F)c2)n1-c1ccccc1,/,23.1µM,/,?,/,/
CCOC(=O)c1ccc(NC(=S)N(CCCN2CCN(C)CC2)Cc2cccs2)cc1,?,.,.,.,.,.
NC(=O)c1cccc(-c2ccnc3c2CC(C(=O)NCc2ccco2)O3)c1 (stereo not drawn),.,2.9µM,/,3.7µM,/,/
O=C(OCC(O)C1OC(c2ccccc2)OC(COC(=O)c2ccccc2)C1O)c1ccccc1 (stereo not drawn),.,?,/,?,/,/
CCCCCN(C(=O)CCC(=O)OC(C)C(=O)Nc1ccccc1C)c1c(N)n(CCCC)c(=O)[nH]c1=O (stereo not drawn),.,.,/,.,/,/
N#CCSc1nnc(COc2cccc3ccccc23)n1-c1ccccc1,-68,21µM,?,16µM,?,21µM
COc1ccc(C(N)c2csc(NC(=O)Nc3ccccc3C(C)(C)C)n2)cc1 (stereo not drawn),.,?,/,?,/,/
CC1=CC(C)(C)n2c(O)c(N=NC(N)=S)c3c(C)c(C)cc1c32,.,.,.,.,.,.
CCOC(=O)c1c(NC(=O)c2ccncc2)sc(C)c1C,.,?,.,?,.,.
CC(=O)c1ccc2c3c(cc(C)c2c1)CCCC3,.,.,/,.,/,/
Cc1ccc(S(=O)(=O)N2C[C@H]3C(=O)C[C@@H](c4ccccc4)N(S(=O)(=O)c4ccc(C)cc4)[C@H]3C[C@H]2c2cccc(C)c2)cc1,.,.,/,.,/,/
CCOc1cc(/C=C2\C(=O)ON=C2c2ccccc2)ccc1OC,-94.0,18.4µM,.,23.1µM,.,?
COc1ccc(Cl)cc1NC(=O)c1cc(-c2ccc(C)cc2O)n[nH]1,.,.,.,.,.,.
CCCN1CNc2c(c(=O)[nH]c(=S)n2CCc2c(OC)cccc2OC)C1,/,.,/,.,/,/
Cc1ccc(C(=O)/C=C/c2cc(Br)cc(Br)c2O)o1,?,29µM,.,.,.,.
CC(=O)Nc1ccc(NC(=O)c2oc3cc(C)c(C)cc3c2C)cc1,-50,.,?,.,.,.
Cc1ccc(CN=Cc2[nH]c3ccc(Br)c(Cl)c3c2O)cc1,.,21µM,13µM,?,?,.
O=C(NCCCN1CCOCC1)NC12CC3CC(CC(C3)C1)C2,.,.,.,.,.,.
CCc1ccccc1N1CC(C(=O)Nc2cc(C)on2)CC1=O (stereo not drawn),.,.,.,.,.,.
Cc1cccc(N2CCN(C(=O)C3CCN(S(=O)(=O)c4cccc5nsnc45)CC3)CC2C)c1 (stereo not drawn),.,21µM,.,23µM,.,?
COc1cncc(C#Cc2ccccn2)c1,.,.,/,.,/,/
COc1ccccc1C1CN(CC(=O)N2CCC(N3CCOCC3)CC2)Cc2ccccc2O1 (stereo not drawn),/,.,/,.[9.04 µM],/,/
CSc1nnc(CCNC(=O)c2ccc(-c3cccc(F)c3)cc2)n1-c1ccc(F)cc1,/,.,/,.[9.04 µM],/,/
COc1ccc(N2CCN(C(=O)c3ccc(CS(=O)c4cccc(C)c4)o3)CC2)cc1 (stereo not drawn),.,16.4µM,.,18.4µM,.,.
COc1cc(C(=O)O/N=C2\C=CC(=O)C(C)=C2)cc(OC)c1OC,-72,16µM,5µM,6.5µM,5.6µM,.
O=C(c1cc2ccccc2cc1O)N1CCN(c2ccc([N+](=O)[O-])cc2)CC1,.,15µM,/,29µM,/,.
CCOC(=O)C1(Cc2cccc(OC)c2)CCCN(C(=O)c2ccccc2C)C1 (stereo not drawn),.,16µM,.,?,.,?
